Measurements from PubChem BioAssay (NCATS).
Records with an inconclusive call do not appear. A call without a number means that no potency is given here. Active and inactive are the calls of the source. Calls come from the whole dose curve; as a rule, active = well fitted inhibition curve with a large enough effect; inconclusive = small, poorly fitted or top-dose-only effect; inactive = flat fitted curve, though single readings scatter.

Key:
Test in all cases: qHTS profiling for inhibitors of Plasmodium falciparum proliferation (AID 504749); note: nearly all actives have a fitted effect of over 60% in size
Conditions in all cases: P. falciparum in erythrocytes, SYBR Green DNA, 72 h; series mostly up to 28.7 µM
CP325 = test system: CP325
How it was run: (§1)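 Readout was DNA-dye fluorescence from lysed cultures, ex 485/em 535 nm. Parasitized red cells had grown 72 h with compound; data scaled between 0.29 uM artemisinin and DMSO wells and corrected using vehicle-only plates.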

ECU = test system: ECU
How it was run: as §1

CP297 = test system: CP297
How it was run: as §1

CP315 = test system: CP315
How it was run: as §1

CP329 = test system: CP329
How it was run: as §1

DFO2036 = test system: DFO2036
How it was run: as §1

DIV14 = test system: DIV14
How it was run: as §1

DIV17 = test system: DIV17
How it was run: as §1

DIV30 = test system: DIV30
How it was run: as §1

Dd2 = test system: Dd2
How it was run: as §1

FAB9 = test system: FAB9
How it was run: as §1

JCK = test system: JCK
How it was run: as §1

N140 = test system: N140
How it was run: as §1

P93_24 = test system: P93_24
How it was run: as §1

CP305 = test system: CP305
How it was run: as §1

CP335 = test system: CP335
How it was run: as §1

GB4 = test system: GB4
How it was run: as §1

HB3 = test system: HB3
How it was run: as §1

CP291 = test system: CP291
How it was run: as §1

ICS = test system: ICS
How it was run: as §1
Potency is the fitted concentration of half-maximal effect.

CCOc1cc(-c2nccc3cc(OC)c(OC)cc23)cc(OCC)c1OCC
Potency (CP325): inactive
Potency (ECU): 11.2 µM (active)

O=C(CCCN1CCC(C(=O)c2ccc(F)cc2)CC1)c1ccc(F)cc1
Potency (CP297): inactive
Potency (CP315): inactive
Potency (CP325): inactive
Potency (CP329): inactive
Potency (DFO2036): inactive
Potency (DIV14): 757 nM (active)
Potency (DIV17): 4.78 µM (active)
Potency (DIV30): inactive
Potency (Dd2): 8.91 µM (active)
Potency (ECU): inactive
Potency (FAB9): inactive
Potency (JCK): inactive
Potency (N140): inactive
Potency (P93_24): inactive

CN1C(C(=O)Nc2ccccn2)C(=O)c2sc(Cl)cc2S1(=O)=O (centres undefined)
Potency (CP297): inactive
Potency (CP305): inactive
Potency (CP315): inactive
Potency (CP325): inactive
Potency (CP329): inactive
Potency (CP335): inactive
Potency (DFO2036): inactive
Potency (DIV14): inactive
Potency (DIV17): inactive
Potency (DIV30): inactive
Potency (Dd2): inactive
Potency (ECU): inactive
Potency (FAB9): inactive
Potency (GB4): inactive
Potency (HB3): inactive
Potency (JCK): inactive
Potency (N140): inactive
Potency (P93_24): inactive

C=CC[N+]1([C@H]2C[C@H]3[C@@H]4CC[C@H]5C[C@H](O)[C@@H](N6CCOCC6)C[C@]5(C)[C@H]4CC[C@]3(C)[C@H]2OC(C)=O)CCCC1
Potency (CP335): 12 µM (active)
Potency (DIV14): inactive
Potency (DIV17): inactive
Potency (Dd2): 10 µM (active)
Potency (FAB9): inactive
Potency (JCK): inactive

Cn1cc(NC(=O)c2cc(NC(=O)c3cc(NC=O)cn3C)cn2C)cc1C(=O)NCCC(=N)N
Potency (CP291): 9.53 µM (active)
Potency (CP305): 8.49 µM (active)
Potency (CP325): 10.7 µM (active)
Potency (CP329): 15.1 µM (active)
Potency (CP335): 8.49 µM (active)
Potency (DIV14): 3380 nM (active)
Potency (DIV17): 3.79 µM (active)
Potency (ECU): 10 µM (active)
Potency (FAB9): 11.2 µM (active)
Potency (GB4): 7.57 µM (active)
Potency (HB3): 10 µM (active)
Potency (ICS): 3.55 µM (active)
Potency (JCK): 12.6 µM (active)
Potency (N140): 5.01 µM (active)
Potency (P93_24): 5.01 µM (active)

C(=C\c1ccncc1)/c1ccccc1
Potency (CP297): inactive
Potency (CP305): inactive
Potency (CP315): inactive
Potency (CP325): inactive
Potency (CP329): inactive
Potency (CP335): inactive
Potency (DFO2036): inactive
Potency (DIV14): inactive
Potency (DIV17): inactive
Potency (DIV30): inactive
Potency (Dd2): inactive
Potency (FAB9): inactive
Potency (GB4): inactive
Potency (JCK): inactive
Potency (N140): inactive

CC(C)C1=CC2=CC[C@@H]3[C@](C)(CCC[C@@]3(C)C(=O)O)[C@H]2CC1
Potency (CP335): inactive
Potency (DFO2036): inactive
Potency (Dd2): inactive
Potency (ECU): inactive
Potency (FAB9): inactive
Potency (HB3): inactive
Potency (ICS): inactive
Potency (JCK): inactive
Potency (N140): inactive
Potency (P93_24): inactive

CCCOc1cc(N)ccc1C(=O)OCCN(CC)CC
Potency (CP291): inactive
Potency (CP305): inactive
Potency (CP329): inactive
Potency (DFO2036): inactive
Potency (DIV14): inactive
Potency (DIV17): inactive
Potency (Dd2): inactive
Potency (ECU): inactive
Potency (FAB9): inactive
Potency (GB4): inactive
Potency (HB3): inactive
Potency (ICS): inactive
Potency (JCK): inactive
Potency (N140): inactive
Potency (P93_24): inactive

COc1ccc2nc(NC(=O)Nc3ccccc3)sc2c1
Potency (CP297): inactive
Potency (CP305): inactive
Potency (CP315): inactive
Potency (CP325): inactive
Potency (CP335): inactive
Potency (DFO2036): inactive
Potency (DIV17): 4.78 µM (active)
Potency (ECU): inactive
Potency (FAB9): inactive
Potency (HB3): inactive
Potency (ICS): 7.94 µM (active)
Potency (JCK): inactive
Potency (P93_24): inactive

NC(N)=NCC1COc2ccccc2O1 (centres undefined)
Potency (CP291): inactive
Potency (CP315): inactive
Potency (DIV14): inactive
Potency (DIV30): inactive
Potency (ECU): inactive
Potency (FAB9): inactive
Potency (JCK): inactive
Potency (N140): inactive

NC(=O)Oc1ccc(Cc2ccccc2)cc1
Potency (CP297): inactive
Potency (CP305): inactive
Potency (CP315): inactive
Potency (CP325): inactive
Potency (CP329): inactive
Potency (CP335): inactive
Potency (DFO2036): inactive
Potency (DIV14): inactive
Potency (DIV17): inactive
Potency (DIV30): inactive
Potency (Dd2): inactive
Potency (ECU): inactive
Potency (FAB9): inactive
Potency (GB4): inactive
Potency (HB3): inactive
Potency (ICS): inactive
Potency (JCK): inactive
Potency (N140): inactive
Potency (P93_24): inactive

OCCOCCOCCO
Potency (CP335): inactive
Potency (DFO2036): inactive
Potency (Dd2): inactive
Potency (ECU): inactive
Potency (FAB9): inactive
Potency (HB3): inactive
Potency (ICS): inactive
Potency (JCK): inactive
Potency (N140): inactive
Potency (P93_24): inactive

O=C1CCC(c2ccccc2)(C2CCN(Cc3ccccc3)CC2)C(=O)N1 (centres undefined)
Potency (CP291): inactive
Potency (CP315): inactive
Potency (CP325): inactive
Potency (CP329): inactive
Potency (DFO2036): inactive
Potency (DIV30): inactive
Potency (ECU): inactive
Potency (FAB9): inactive
Potency (HB3): inactive
Potency (ICS): inactive
Potency (JCK): inactive
Potency (N140): inactive
Potency (P93_24): inactive

OCc1ccccc1
Potency (CP315): inactive
Potency (CP329): inactive
Potency (ICS): 2.24 µM (active)

Oc1cccc(O)c1O
Potency (CP315): inactive
Potency (DFO2036): inactive
Potency (DIV17): 9.53 µM (active)
Potency (DIV30): inactive
Potency (FAB9): inactive
Potency (ICS): 3.98 µM (active)
Potency (JCK): inactive
Potency (N140): inactive
